# Assay results published in PubChem BioAssay (EPA / NIEHS).
# Inconclusive results are not listed. Active and inactive are the calls of the source. How the source made its calls, unless noted: active means hit-call score of the fitted dose curve at least 0.9, where 1 is the maximum; inconclusive means response in the unintended direction; inactive means score below 0.9.
# How the values were obtained:
# [1] = VALA_TUBHUV_Agonist_CellCount: Viability Assessment in the VALA Sciences human Umbilical Vein Endothelial Tubule Formation (TUBHUV) Agonism Assay (AID 2284309)
# Procedure, shortened: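 Viability endpoint by fluorescent imaging of fixed nuclear/CD31-stained HUVEC–HDF co-cultures. Readout is cell count, fitted upward against 0.1% DMSO. Compound exposure was 72 h in 10 ng/ml VEGF, after 3-day co-culture priming.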
# [2] = VALA_TUBHUV_Antagonist_CellCount: Viability Assessment in the VALA Sciences human Umbilical Vein Endothelial Tubule Formation (TUBHUV) Antagonism Assay (AID 2284310)
# Procedure, shortened: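 Read-out is imaged cell count after nuclear and CD31 staining, fitted against 0.1% DMSO vehicle. Compounds were added for 3 days, in 10 ng/ml VEGF assay medium, to HUVEC–HDF co-cultures pre-grown 3 days.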
# [3] = VALA_TUBIPS_Antagonist_TubuleLength: VALA Sciences human iPS-derived Endothelial Tubule Formation (TUBIPS) Antagonist Assay (AID 2284313)
# Protocol: VALA_TUBIPS_Agonist is a cell-based, multiplexed assay that uses human iPS-derived endothelial cells (iPSC). Measurements were taken 72 hours after chemical dosing in a 96-well plate.VALA_TUBIPS_Antagonist_TubuleLength is the one of two assay components measured from the VALA_TUBIPS_Antagonist assay. It is designed to make measurements of tubulogenesis, a form of morphology reporter, as detected with fluorescence intensity signals by HCS Fluorescent Imaging technology. This VALA_TUBIPS_Antagonist assay was designed to detect chemical suppression of tubulogenesis, i.e. antagonism.Data from the assay component VALA_TUBIPS_Antagonist_TubuleLength was analyzed at the endpoint, VALA_TUBIPS_Antagonist_TubuleLength, in the positive analysis fitting direction relative to DMSO as the negative control and baseline of activity. Using a type of morphology reporter, loss-of-signal activity can be used to understand developmental effects. To generalize the intended target to other relatable targets, this assay endpoint is annotated to the neurodevelopment intended target family, where the subfamily is tubulogenesis.
# […]
# [4] = IUF_NPC4_neurite_area_120hr: Leibniz Research Institute for Environmental Medicine (IUF) 120-hour Neuronal Morphology Assay for Neurite Area (NPC4) (AID 2284305)
# Procedure, shortened: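 Endpoint at 120 h: automated imaging of TUBB3/Hoechst-stained differentiating human neural progenitor spheres, neurite area per neuron from skeletonization. DMSO solvent control, not above 0.1%, set the baseline; medium was half-replaced on day 3.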
# [5] = IUF_NPC2-5_cytotoxicity_72hr: Cytotoxicity Assessment at 72 hours in the Leibniz Research Institute for Environmental Medicine (IUF) Neural Progenitor Cell Migration and Differentiation Assay for Cytotoxicity (NPC2-5) (AID 2284306);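 further: LDH release into supernatant measured by resorufin fluorescence marking membrane damage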
# Procedure, shortened: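 Primary human neural progenitor spheres migrate and differentiate on laminin. Compound is present from the start of differentiation, with DMSO kept at or below 0.1%. At 72 h, supernatant LDH is quantified fluorometrically, with values fitted in the positive direction.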
# [6] = IUF_NPC2-5_cytotoxicity_120hr: Cytotoxicity Assessment at 120 hours in the Leibniz Research Institute for Environmental Medicine (IUF) Neural Progenitor Cell Migration and Differentiation Assay (NPC2-5) (AID 2284307)
# Protocol: IUF_NPC2-5 is a cell-based, multiplexed assay that uses hNPC, a human primary neural progenitor cells, with measurements taken at 72 or 120 hours after chemical dosing in a 96-well plate. Human neural progenitor cells (hNPC) are generated from human fetal brain cortex at gestational week (GW) 16-19. In the neural progenitor cell migration and differentiation assay (NPC2-5), hNPCs grown as spheres are plated on an extracellular matrix and migrate and differentiate out of the sphere core. The processes radial glia migration, neuronal and oligodendrocyte migration as well as neuronal differentiation, neuronal morphology and oligodendrocyte differentiation are studied using automated phase contrast imaging and automated fluorescence imaging in combination with high content image analysis. In parallel, the cell viability is assessed using an alamar blue viability assay and the cytotoxicity using a lactate dehydrogenase dependent membrane integrity assay.IUF_NPC2-5_cytotoxicity_120hr is one of 12 assay components measured from the IUF_NPC2-5 assay. […] LDH measurements are performed from medium supernatants of each well and are based on the reduction of resazurin to resorufin measured as fluorescence signal (relative fluorescence unit) in a multiplate reader. Data from the IUF_NPC2-5_cytotoxicity_120hr component was analyzed at the endpoint IUF_NPC2-5_cytotoxicity_120hr in the positive analysis fitting direction relative to the dynamic range and baseline of activity. […]
# Culture protocol: After the cell expansion period the cells are cultured for up to four weeks in which they are passaged every week as described in 3.6. […] Therefore, half of the test condition solution (e.g. solvent control or compound dilution) is replaced by freshly prepared test condition solution.Test Method: Migration distance and cytotoxicity is determined after 72 hours based on brightfield images of each well. […] The plates are scanned using an automated high content imaging device and all nuclei and their positions are determined automatically based on their intensity and size. […]
# [7] = IUF_NPC2-5_cell_number_120hr: Cell Number Assessment at 120 hours in the Leibniz Research Institute for Environmental Medicine (IUF) Neural Progenitor Cell Migration and Differentiation Assay (NPC2-5) (AID 2284308; active means hit-call score of the fitted dose curve at least 0.9, where 1 is the maximum; inactive means score below 0.9;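 further: count of Hoechst-stained nuclei in migration zone around plated human neural progenitor spheres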)
# Procedure, shortened: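 Seven-point serial dilutions plus solvent control were applied to plated 0.3 mm hNPC spheres at differentiation start, with medium half-replaced at day 3. Nuclei positive for Hoechst in the migration zone were enumerated at 120 h.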
# [8] = VALA_TUBIPS_Agonist_TubuleLength: VALA Sciences human iPS-derived Endothelial Tubule Formation (TUBIPS) Agonism Assay (AID 2284311)
# Procedure, shortened: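 Agonist-mode readout is the gain in imaged tubule length versus DMSO baseline. It was measured by fluorescence high-content imaging 72 h after dosing human iPSC-derived endothelial cells.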
# [9] = IUF_NPC2-5_viability_120hr: Viability Assessment at 120 hours in the Leibniz Research Institute for Environmental Medicine (IUF) Neural Progenitor Cell Migration and Differentiation Assay (NPC2-5) (AID 2284312; active means hit-call score of the fitted dose curve at least 0.9, where 1 is the maximum; inactive means score below 0.9)
# Procedure, shortened: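 Human fetal (GW 16-19) neural progenitor spheres of 0.3 mm were plated on poly-D-lysine/laminin in N2 differentiation medium and exposed from day 0 for 120 h, with half-medium refresh at day 3. Viability was read as alamar blue resazurin-to-resorufin fluorescence against DMSO.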
# [10] = VALA_MIGHUV2_CellCount: Viability Assessment in the VALA Sciences human Umbilical Vein Endothelial Cell Migration (MIGHUV) Assay, Area of Scratch Wound after Recovery (AID 2284314)
# Procedure, shortened: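 Viability read-out: Hoechst-stained nuclei counted by fluorescence imaging after a 24 h recovery period in fixed, scratched HUVEC plates. Compound was dosed within 30 min of scratching at six concentrations (triplicate); DMSO at 0.1 % served as baseline.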
smiles,measurement,setting,value
Cc1cc(NC(=O)C(=O)O)cc(C)c1Oc1ccc(O)c2c1CCC2,AC50,[1],91.7 µM (active)
same,AC50,[2],81.2 µM (active)
same,outcome,[3],inactive
COC(=O)c1ccc(O)cc1,outcome,[1],inactive
same,outcome,[2],inactive
same,outcome,[3],inactive
OC[C@@H](O)[C@@H](O)[C@H](O)[C@H](O)CO,outcome,[4],inactive
same,outcome,[5],inactive
same,outcome,[6],inactive
same,outcome,[7],inactive
same,outcome,[1],inactive
same,outcome,[8],inactive
same,outcome,[9],inactive
same,outcome,[3],inactive
same,outcome,[10],inactive
CCCCC(CC)COC(=O)CC(C(=O)OCC(CC)CCCC)S(=O)(=O)O (centres undefined),AC50,[1],7.22 µM (active)
same,outcome,[8],inactive
same,outcome,[3],inactive
same,AC50,[10],50 µM (active)
Oc1ccc2ccccc2c1N=Nc1ccccc1,outcome,[1],inactive
same,outcome,[10],inactive
CCCc1cc(=O)[nH]c(=S)[nH]1,outcome,[1],inactive
same,outcome,[3],inactive
O=c1c(O)c(-c2ccc(O)c(O)c2)oc2cc(O)cc(O)c12,outcome,[1],inactive
same,outcome,[3],inactive
C[Si]1(C)O[Si](C)(C)O[Si](C)(C)O[Si](C)(C)O1,outcome,[4],inactive
same,outcome,[5],inactive
same,outcome,[6],inactive
same,outcome,[7],inactive
same,outcome,[9],inactive
CC(=O)Oc1ccccc1C(=O)O,outcome,[5],inactive
same,outcome,[6],inactive
same,outcome,[7],inactive
same,outcome,[9],inactive
